# From PubChem BioAssay (NCATS)
# Values joined by “and” are separate entries in the source; they are usually repeats but may differ in a detail not shown here. Equal values may be shown once. Records with an inconclusive call do not appear. A call without a number means that no potency is given here. Active and inactive are the calls of the source. Unless noted, calls come from the whole dose curve; as a rule, active = well fitted curve in the direction sought with a large enough effect; inconclusive = small, poorly fitted or top-dose-only effect, or another doubt; inactive = no such curve, though single readings can be large; an effect the other way counts as inactive or inconclusive.
# Columns and labels:
# [1] = biological target: Chromobox protein homolog 1 (Homo sapiens) (UniProt P83916); experiment: qHTS Validation Assay for Inhibitors of HP1-beta Chromodomain Interactions with Methylated Histone Tails (AID 488953); note: nearly all actives have a fitted effect of over 50% in size; note: potency is the fitted concentration of half-maximal effect
# In short: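 AlphaScreen proximity readout: streptavidin donor and Ni-chelate acceptor beads, 10 ug/mL final, 30 min dark, RT. Complex of 50 nM HP1-beta and 50 nM b-H3(1-18)K9me3 formed 30 min, then compound-treated 30 min; PBS pH 7.4/0.01% Tween-20.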
# [2] = biological target: D(1A) dopamine receptor (Homo sapiens) (UniProt P21728); experiment: HTS Assay for Allosteric Agonists of the Human D1 Dopamine Receptor: Primary Screen for Agonists (AID 488981)
# In short: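 Calcium flux in an inducible, force-coupled HEK293 Trex D1 line (overnight at 30 C): agonist mode is the 180 s kinetic read after compound; potentiator mode is the following 180 s read after dopamine at EC20.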
# [3] = biological target: D(1A) dopamine receptor (Homo sapiens) (UniProt P21728); experiment: HTS Assay for Allosteric Agonists of the Human D1 Dopamine Receptor: Primary Screen for Antagonists (AID 488983);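 note: calcium flux response to an EC80 dopamine challenge measured with no-wash dye; nearly all actives have a fitted effect of over 65% in size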; note: potency is the fitted concentration of half-maximal effect
# In short: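 Calcium flux readout, no-wash dye, inducible HEK293 T-REx D1 line (force-coupled). Compound added after 10 s baseline, 180 s kinetic read; then dopamine at EC80, further 180 s read.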
# [4] = Validation screen for small molecules that induce genotoxicity in human embryonic kidney (HEK293T) cells expressing luciferase-tagged ELG1 (AID 493106); note: potency is the fitted concentration of half-maximal effect
# In short: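 qHTS format; 2,000 HEK293T ELG1-luc cells/well; 23 nL compound via pin tool; 16 hr, 37 °C/5% CO2; ONE-Glo, 30 min RT; luminescence read.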
# [5] = biological target: ATPase family AAA domain-containing protein 5 (Homo sapiens) (UniProt Q96QE3); experiment: Validation screen for small molecules that inhibit ELG1-dependent DNA repair in human embryonic kidney (HEK293T) cells expressing luciferase-tagged ELG1 (AID 493107);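 note: cells co-treated with the DNA-damaging agent 5-fluorouridine alongside compound; series mostly up to about 46 µM; inhibitors lower the ELG1-luciferase luminescence signal; nearly all actives have a fitted effect of over 70% in size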
# In short: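 ELG1-luciferase HEK293T reporter; 5-fluorouridine + compound/DMSO, 16 hr, 37 °C, 5% CO2; ONE-Glo 30 min RT; luminescence read, qHTS format.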
# [6] = Nrf2 qHTS screen for inhibitors: Validation (AID 493153; active = well fitted inhibition curve with a large enough effect in the main read-out, with a control signal flat, not every such curve was filed as active); details: Potency: luciferase luminescence; viability change: measured here: cytotoxicity max response
# In short: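 Concentration-response test in A549 ARE_Fluc reporter cells (5% FBS OPTI-MEM), compound exposure 18-24 h at 37°C, 5% CO2. Cell viability measured first by CellTiter-Fluor fluorescence; ARE-driven luciferase luminescence then measured as Nrf2 activity.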
# [7] = qHTS for Inhibitors of Cell Surface uPA Generation: Validation Assay (AID 493164);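 note: RAW 264.7 macrophage cells exposed to compound for 18 h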
# In short: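 Compounds are titrated over seven points (2.45 nM–38.3 uM final) onto pre-plated RAW 264.7 cells and incubated for 18 h. Retained intracellular ATP, measured with ATP-Lite, indicates blocked lethal factor entry.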
# [8] = biological target: Peptidyl-prolyl cis-trans isomerase NIMA-interacting 1 (Homo sapiens) (UniProt Q13526); experiment: qHTS Validation Assay to Find Inhibitors of Pin1 (AID 504536; active = well fitted inhibition curve with a large enough effect in the polarisation, with a control signal flat, not every such curve was filed as active; the % refers to the polarisation)
# In short: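 Fluorescence polarization competition: compounds (titration) displace HiFluor-488-labeled Pin1-1b peptide from Pin1 (0.3 uM final) in pH 7.5 HEPES buffer with DTT, 10 min at room temperature; %Activity normalized to no-enzyme wells, curves fitted.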
# [9] = biological target: Phosphoglycerate kinase, glycosomal (Trypanosoma brucei brucei) (UniProt P07378); experiment: qHTS Validation Assay to Find Inhibitors of Phosphoglycerate Kinase (AID 504547)
# In short: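 Luminescence end-point (Kinase-Glo Plus, 10 min) after a 60 min room-temperature coupled reaction. GAPDH at 100nM final supplies 1,3-BPG to PGK. Buffer: 100mM TEA pH 7.6, 5mM MgCl2, 0.01% Tween-20. Wells lacking PGK served as controls.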
# [10] = biological target: phosphoglycerate mutase (Leishmania major) (UniProt Q4Q090); experiment: qHTS Validation Assay to Find Inhibitors of Phosphoglycerate Mutase (AID 504548);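 note: end-point luminescence from Kinase-GloPlus after the PGAM reaction; series mostly up to about 58 µM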
# In short: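 L. major PGAM (1.25nM final) was added to substrate buffer and pinned compound, incubated 45 minutes at room temperature, then Kinase-GloPlus added; luminescence read after 10 minutes. Buffer: 100 mM TEA pH 7.6, 5 mM MgCl2, 0.01% Tween-20.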
# [11] = Inducers of the Endoplasmic Reticulum Stress Response (ERSR) in human glioma: Validation (AID 504836)
# In short: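 ERSR induction read as luciferase luminescence (Bright-Glo, 10 min at room temperature) in stably transfected human U87-MG glioma cells exposed to compounds for 16 h, using GRP78 as sensor.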
# [12] = biological target: Ubiquitin carboxyl-terminal hydrolase 1 (Homo sapiens) (UniProt O94782); experiment: Inhibitors of USP1/UAF1: Pilot qHTS (AID 504865);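 note: rhodamine fluorescence freed from ubiquitin-rhodamine substrate followed over time; top concentration of the series differs between compounds; nearly all actives have a fitted effect of over 35% in size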
# In short: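 Kinetic fluorescence assay: 1nM USP1/UAF1, 15 min compound preincubation, then 150nM Ub-Rho; 480/540 nm.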
# [13] = qHTS for Inhibitors of ATXN expression: Validation of Cytotoxic Assay (AID 588349)
# In short: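 Cytotoxicity counter-screen: HEK293 cells exposed to compound titrations, 72 hr, 37 degrees C. Read-out is intracellular ATP (CellTiter Glo luminescence) as a viability measure.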
# [14] = biological target: DNA dC->dU-editing enzyme APOBEC-3G (Homo sapiens) (UniProt Q9HC16); experiment: qHTS for inhibitors of Vif-A3G interactions: Validation (AID 588379)
# In short: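 Yellow fluorescence (Ex 488, Em 500-530) of Vif-coexpressing HeLa A3G-eYFP cells, scanned by Acumen cytometer, reports blocked A3G degradation. Cells plated at 700/well overnight at 37 deg C before compound addition, then a further overnight compound incubation at 37 deg C.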
# [15] = biological target: Transient receptor potential cation channel subfamily V member 1 (Homo sapiens) (UniProt Q8NER1); experiment: HTS Assay for Compounds that Act as Enhancers of the Vanilloid Receptor 1 (AID 488979)
# In short: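 Calcium influx kinetics via Fluo-8 (480/520 nm) in TRPV1-expressing cells, 2000/well cultured overnight at 35.5C. Compound-alone read 3 min (agonist phase), followed by EC20 capsaicin challenge for 2 min (enhancer phase).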
# [16] = biological target: ATP-dependent 6-phosphofructokinase (Trypanosoma brucei brucei) (UniProt O15648); experiment: qHTS Assay to Find Inhibitors of T. brucei phosphofructokinase: hit validation (AID 492961);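 note: luminescence reports ADP formed as PFK phosphorylates fructose-6-phosphate with ATP; series mostly up to about 51 µM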
# In short: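 ADP-Glo luminescence read-out of ADP formed by 1.25 nM PFK from 0.1 mM ATP and 0.5 mM F6P (TEA pH 8.0, 45 min, RT). Compounds titrated; activity normalized to no-enzyme and full-enzyme controls.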
# [17] = biological target: Thyrotropin-releasing hormone receptor (Homo sapiens) (UniProt P34981); experiment: qHTS for Small Molecule Agonists and Allosteric Enhancers of Human TRH Receptor: Validation Screen for Agonists (AID 493127;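 active = calcium activation more than 3 SD above the typical response in the agonist read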;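 note: intracellular calcium rise by fluo-8 fluorescence before TRH EC20 addition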); details: TRH receptor agonist cell assay; at 2 µM; stronger effect = higher value
# In short: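 Read-out: intracellular calcium release measured kinetically by FDSS (fluo-8, ex 480/em 530 nm), 1 reading/s after a 10-cycle baseline. TRHR cells, 2000/well, cultured 18 h at 33.5C, dye-loaded at room temp. Compound-evoked positive calcium signal flags agonists.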
# [18] = biological target: Galactokinase (Homo sapiens) (UniProt P51570); experiment: qHTS Validation Assay for Inhibitors of Human Galactokinase (GALK) (AID 493189)
# In short: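 Compounds were pin-transferred into ATP buffer, then GALK-galactose mix was added (final 5 nM enzyme, 100 uM galactose, 35 uM ATP). After 1 h at room temperature, remaining ATP was measured luminescently.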
# [19] = Validation screen for small molecules that induce DNA re-replication in SW480 colon adenocarcinoma cells (AID 504364); note: potency is the fitted concentration of half-maximal effect
# In short: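 Read-out: total Hoechst intensity of nuclei by fluorescence scanning imager; hits raise the fraction of nuclei with elevated DNA content. Cells received compound for 48 hr at 37 C before a 40 min stain.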
# [20] = biological target: Thyrotropin receptor (Homo sapiens) (UniProt P16473); experiment: qHTS Assay for Antagonists of the Thyroid Stimulating Hormone Receptor (AID 488980); note: series mostly up to about 58 µM
# In short: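 Cells expressing human TSHR (HEK293) are dispensed in HBSS/HEPES containing 70 uM RO 20-1724, compound is added, then TSH at EC80 (4 nM final). Antibody in lysis buffer follows, 30 minutes at room temperature before HTRF detection.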
# Chain of Phosphoglycerate kinase, glycosomal (Trypanosoma brucei brucei) (P07378 whole entry, looked up): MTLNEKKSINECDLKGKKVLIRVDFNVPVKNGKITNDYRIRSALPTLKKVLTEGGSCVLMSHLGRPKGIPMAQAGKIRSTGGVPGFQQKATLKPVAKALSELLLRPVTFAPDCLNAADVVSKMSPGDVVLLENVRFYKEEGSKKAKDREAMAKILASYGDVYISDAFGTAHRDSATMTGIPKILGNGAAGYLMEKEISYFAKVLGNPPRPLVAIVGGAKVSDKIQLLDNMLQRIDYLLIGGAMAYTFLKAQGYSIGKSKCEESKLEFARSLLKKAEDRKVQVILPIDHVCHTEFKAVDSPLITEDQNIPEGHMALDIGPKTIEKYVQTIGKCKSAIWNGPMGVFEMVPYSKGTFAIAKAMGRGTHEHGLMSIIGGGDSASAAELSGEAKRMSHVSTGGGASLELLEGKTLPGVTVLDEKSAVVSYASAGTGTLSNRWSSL
# Chain of Galactokinase (Homo sapiens) (P51570 whole entry, looked up): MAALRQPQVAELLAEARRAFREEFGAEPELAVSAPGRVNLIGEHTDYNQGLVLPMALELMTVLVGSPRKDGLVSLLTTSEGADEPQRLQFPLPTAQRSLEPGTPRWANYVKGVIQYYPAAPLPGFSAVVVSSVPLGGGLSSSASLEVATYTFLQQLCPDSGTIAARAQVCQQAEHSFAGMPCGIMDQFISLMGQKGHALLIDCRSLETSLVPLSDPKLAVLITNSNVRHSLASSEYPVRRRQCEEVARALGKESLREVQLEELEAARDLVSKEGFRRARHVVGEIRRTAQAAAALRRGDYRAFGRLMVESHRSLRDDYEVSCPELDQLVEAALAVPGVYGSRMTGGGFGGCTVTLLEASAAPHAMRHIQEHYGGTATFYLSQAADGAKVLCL
# Chain of Transient receptor potential cation channel subfamily V member 1 (Homo sapiens) (Q8NER1 whole entry, looked up): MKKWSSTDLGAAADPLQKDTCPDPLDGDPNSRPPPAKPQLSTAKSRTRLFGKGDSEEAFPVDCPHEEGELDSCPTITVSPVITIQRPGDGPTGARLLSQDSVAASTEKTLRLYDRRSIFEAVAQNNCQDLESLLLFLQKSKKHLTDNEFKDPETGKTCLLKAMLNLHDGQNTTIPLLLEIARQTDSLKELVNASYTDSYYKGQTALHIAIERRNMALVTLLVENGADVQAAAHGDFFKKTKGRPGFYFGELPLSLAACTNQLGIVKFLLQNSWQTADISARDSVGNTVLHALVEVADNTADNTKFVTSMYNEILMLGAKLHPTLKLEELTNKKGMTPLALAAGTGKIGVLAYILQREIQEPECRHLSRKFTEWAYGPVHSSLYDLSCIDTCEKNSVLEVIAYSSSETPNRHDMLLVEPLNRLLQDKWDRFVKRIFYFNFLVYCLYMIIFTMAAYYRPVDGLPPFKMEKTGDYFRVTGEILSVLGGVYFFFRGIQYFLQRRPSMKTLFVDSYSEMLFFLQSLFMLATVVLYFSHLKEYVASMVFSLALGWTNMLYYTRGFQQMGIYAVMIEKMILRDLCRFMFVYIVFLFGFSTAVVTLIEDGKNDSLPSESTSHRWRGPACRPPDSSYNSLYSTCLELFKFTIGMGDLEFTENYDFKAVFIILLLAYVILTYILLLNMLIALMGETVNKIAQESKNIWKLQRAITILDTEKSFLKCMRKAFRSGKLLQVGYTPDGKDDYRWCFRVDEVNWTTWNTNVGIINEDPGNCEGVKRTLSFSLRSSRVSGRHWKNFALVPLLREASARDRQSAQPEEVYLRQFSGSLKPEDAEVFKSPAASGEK
# Chain of Ubiquitin carboxyl-terminal hydrolase 1 (Homo sapiens) (O94782 whole entry, looked up): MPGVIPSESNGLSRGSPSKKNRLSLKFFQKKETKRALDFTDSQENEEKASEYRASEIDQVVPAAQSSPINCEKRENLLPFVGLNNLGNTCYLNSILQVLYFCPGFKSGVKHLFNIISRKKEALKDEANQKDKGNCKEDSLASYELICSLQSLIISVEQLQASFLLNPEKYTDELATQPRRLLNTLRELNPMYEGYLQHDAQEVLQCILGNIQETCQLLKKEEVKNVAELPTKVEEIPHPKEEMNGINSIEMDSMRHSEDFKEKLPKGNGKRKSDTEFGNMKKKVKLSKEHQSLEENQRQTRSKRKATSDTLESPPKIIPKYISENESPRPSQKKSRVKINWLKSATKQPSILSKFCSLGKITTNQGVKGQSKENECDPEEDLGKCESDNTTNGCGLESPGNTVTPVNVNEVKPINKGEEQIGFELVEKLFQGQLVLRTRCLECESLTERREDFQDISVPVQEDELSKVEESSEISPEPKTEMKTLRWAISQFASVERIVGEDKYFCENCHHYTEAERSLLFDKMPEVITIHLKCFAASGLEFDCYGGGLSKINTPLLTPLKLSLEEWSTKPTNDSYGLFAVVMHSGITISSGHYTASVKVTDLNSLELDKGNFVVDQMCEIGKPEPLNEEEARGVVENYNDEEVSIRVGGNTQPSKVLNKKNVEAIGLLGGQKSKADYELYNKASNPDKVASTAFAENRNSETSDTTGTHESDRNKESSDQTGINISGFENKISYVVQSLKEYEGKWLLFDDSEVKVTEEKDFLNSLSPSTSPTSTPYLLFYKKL
# Chain of DNA dC->dU-editing enzyme APOBEC-3G (Homo sapiens) (Q9HC16 whole entry, looked up): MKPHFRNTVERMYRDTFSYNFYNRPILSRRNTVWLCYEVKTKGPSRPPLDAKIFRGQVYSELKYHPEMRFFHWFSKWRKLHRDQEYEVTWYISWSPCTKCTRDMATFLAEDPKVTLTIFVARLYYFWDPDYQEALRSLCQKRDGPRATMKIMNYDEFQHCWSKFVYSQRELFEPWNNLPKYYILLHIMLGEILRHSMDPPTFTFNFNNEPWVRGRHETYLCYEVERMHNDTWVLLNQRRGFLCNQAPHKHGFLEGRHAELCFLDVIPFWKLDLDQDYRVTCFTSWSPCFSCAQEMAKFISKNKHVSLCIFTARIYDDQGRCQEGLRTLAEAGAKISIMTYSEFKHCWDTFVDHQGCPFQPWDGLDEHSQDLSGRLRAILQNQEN
# Chain of Thyrotropin receptor (Homo sapiens) (P16473 whole entry, looked up): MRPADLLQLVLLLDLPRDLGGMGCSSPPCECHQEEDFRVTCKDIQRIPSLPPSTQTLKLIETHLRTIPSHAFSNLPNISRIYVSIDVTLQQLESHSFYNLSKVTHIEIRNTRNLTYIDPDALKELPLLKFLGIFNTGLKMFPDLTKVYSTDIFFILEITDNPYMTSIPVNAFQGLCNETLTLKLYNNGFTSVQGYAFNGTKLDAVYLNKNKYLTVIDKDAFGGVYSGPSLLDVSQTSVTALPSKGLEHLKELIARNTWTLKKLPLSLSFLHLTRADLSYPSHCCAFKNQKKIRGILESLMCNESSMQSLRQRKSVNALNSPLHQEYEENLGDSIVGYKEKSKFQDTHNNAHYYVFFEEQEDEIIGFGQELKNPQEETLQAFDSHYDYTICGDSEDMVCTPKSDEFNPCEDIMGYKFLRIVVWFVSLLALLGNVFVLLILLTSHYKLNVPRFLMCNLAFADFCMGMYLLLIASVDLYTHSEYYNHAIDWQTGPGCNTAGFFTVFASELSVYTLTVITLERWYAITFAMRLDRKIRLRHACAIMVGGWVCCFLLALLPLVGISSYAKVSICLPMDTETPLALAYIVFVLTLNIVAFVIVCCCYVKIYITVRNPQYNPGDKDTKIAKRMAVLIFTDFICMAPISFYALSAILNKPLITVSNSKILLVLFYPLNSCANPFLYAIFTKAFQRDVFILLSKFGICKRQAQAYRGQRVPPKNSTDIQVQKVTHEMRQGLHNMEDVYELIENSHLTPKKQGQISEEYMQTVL
# Chain of Chromobox protein homolog 1 (Homo sapiens) (P83916 whole entry, looked up): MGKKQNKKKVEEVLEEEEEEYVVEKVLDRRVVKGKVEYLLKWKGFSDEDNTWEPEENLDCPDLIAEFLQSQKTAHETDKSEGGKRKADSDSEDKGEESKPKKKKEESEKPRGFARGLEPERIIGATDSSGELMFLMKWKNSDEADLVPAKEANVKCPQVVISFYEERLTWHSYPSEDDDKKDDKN
# Chain of Peptidyl-prolyl cis-trans isomerase NIMA-interacting 1 (Homo sapiens) (Q13526 whole entry, looked up): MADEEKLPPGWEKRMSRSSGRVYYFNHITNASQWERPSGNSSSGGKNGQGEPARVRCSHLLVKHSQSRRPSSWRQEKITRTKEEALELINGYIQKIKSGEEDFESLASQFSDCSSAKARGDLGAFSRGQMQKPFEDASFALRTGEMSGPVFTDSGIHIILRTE
# Chain of phosphoglycerate mutase (Leishmania major) (Q4Q090 1-553): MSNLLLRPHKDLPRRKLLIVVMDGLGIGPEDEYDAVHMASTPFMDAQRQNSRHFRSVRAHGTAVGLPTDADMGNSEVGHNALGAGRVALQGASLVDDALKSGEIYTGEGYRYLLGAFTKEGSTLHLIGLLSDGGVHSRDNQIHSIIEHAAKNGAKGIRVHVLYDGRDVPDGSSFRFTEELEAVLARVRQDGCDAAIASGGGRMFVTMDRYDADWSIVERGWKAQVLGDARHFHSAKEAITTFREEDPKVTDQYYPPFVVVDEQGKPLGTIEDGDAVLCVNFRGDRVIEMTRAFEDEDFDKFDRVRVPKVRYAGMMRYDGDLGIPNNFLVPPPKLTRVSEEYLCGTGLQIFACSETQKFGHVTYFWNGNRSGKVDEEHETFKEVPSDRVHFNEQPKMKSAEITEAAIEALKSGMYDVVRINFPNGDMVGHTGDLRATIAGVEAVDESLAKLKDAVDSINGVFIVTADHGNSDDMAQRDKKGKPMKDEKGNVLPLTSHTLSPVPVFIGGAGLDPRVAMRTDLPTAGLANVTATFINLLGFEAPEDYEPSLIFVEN
# Chain of D(1A) dopamine receptor (Homo sapiens) (P21728 whole entry, looked up): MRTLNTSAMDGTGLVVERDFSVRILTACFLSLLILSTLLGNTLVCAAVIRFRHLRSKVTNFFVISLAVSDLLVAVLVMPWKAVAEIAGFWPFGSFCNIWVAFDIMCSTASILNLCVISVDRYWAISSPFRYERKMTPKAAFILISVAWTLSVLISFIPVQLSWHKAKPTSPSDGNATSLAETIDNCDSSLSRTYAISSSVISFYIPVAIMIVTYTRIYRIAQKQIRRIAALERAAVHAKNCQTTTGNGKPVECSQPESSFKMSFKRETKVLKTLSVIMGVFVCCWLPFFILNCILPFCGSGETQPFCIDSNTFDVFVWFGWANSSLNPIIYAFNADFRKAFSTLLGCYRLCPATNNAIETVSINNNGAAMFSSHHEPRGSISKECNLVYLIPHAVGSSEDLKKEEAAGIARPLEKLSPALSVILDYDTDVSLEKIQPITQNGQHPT
smiles,measurement,setting,value
CCCN1CCC[C@@H]2Cc3[nH]ncc3C[C@H]21,Potency,[1],inactive
same,Potency,[2],inactive
same,Potency,[3],inactive
same,Potency,[4],inactive
same,Potency,[5],inactive
same,Potency,[6],inactive
same,viability change,[6],1.53% and 0.366%
same,outcome,[7],inactive
same,Potency,[8],inactive
same,Potency,[9],inactive
same,outcome,[10],inactive
same,outcome,[11],inactive
same,Potency,[12],inactive
same,Potency,[13],inactive
same,outcome,[14],inactive
CC(=O)[C@H]1CC[C@H]2[C@@H]3CC[C@H]4C[C@H](O)CC[C@]4(C)[C@H]3C(=O)C[C@]12C,Potency,[1],inactive
same,outcome,[15],inactive
same,Potency,[2],inactive
same,Potency,[3],inactive
same,outcome,[16],inactive
same,Potency,[4],inactive
same,Potency,[5],inactive
same,activation,[17],1.5% (inactive)
same,outcome,[7],inactive
same,outcome,[18],inactive
same,Potency,[19],inactive
same,Potency,[8],inactive
same,Potency,[9],inactive
same,outcome,[10],inactive
same,outcome,[11],inactive
same,Potency,[12],inactive
same,Potency,[13],inactive
CCCN1CCC[C@@H]2Cc3nc(N)ncc3C[C@H]21,Potency,[1],inactive
same,outcome,[15],inactive
same,outcome,[20],inactive
same,Potency,[2],inactive
same,Potency,[3],inactive
same,Potency,[4],inactive
same,Potency,[5],inactive
same,activation,[17],0.562% (inactive)
same,Potency,[6],inactive
same,viability change,[6],1.56%
same,outcome,[7],inactive
same,outcome,[18],inactive
same,Potency,[19],inactive
same,Potency,[8],inactive
same,Potency,[9],inactive
same,outcome,[10],inactive
same,outcome,[11],inactive
same,Potency,[12],inactive
same,Potency,[13],inactive
COc1cc2c(c(OC)c1OC)-c1ccc(OC)c(=O)cc1[C@@H](NC(C)=O)CC2,Potency,[1],inactive
same,Potency,[4],461 nM (active)
same,Potency,[19],58 nM (active)
same,outcome,[11],inactive
same,Potency,[12],inactive
CC(COc1ccccc1)N(CCCl)Cc1ccccc1 (configuration not stated),Potency,[1],9.5 nM (active)
same,outcome,[11],inactive
same,Potency,[12],inactive
NCC1(CC(=O)O)CCCCC1,Potency,[1],inactive
same,outcome,[15],inactive
same,outcome,[20],inactive
same,Potency,[2],inactive
same,Potency,[3],inactive
same,Potency,[4],inactive
same,Potency,[5],inactive
same,activation,[17],1.12% (inactive)
same,Potency,[6],inactive
same,viability change,[6],10.1%
same,outcome,[7],inactive
same,outcome,[18],inactive
same,Potency,[19],inactive
same,Potency,[8],inactive
same,Potency,[9],inactive
same,outcome,[10],inactive
same,outcome,[11],inactive
same,Potency,[12],inactive
same,Potency,[13],inactive
same,outcome,[14],inactive
CN1C[C@H](CNC(=O)OCc2ccccc2)C[C@@H]2c3cccc4c3c(cn4C)C[C@H]21,Potency,[1],44700 nM (active)
same,outcome,[20],inactive
same,Potency,[2],inactive
same,Potency,[3],447 nM (active)
same,Potency,[4],inactive
same,activation,[17],7.38% (inactive)
same,outcome,[7],inactive
same,outcome,[18],inactive
same,Potency,[9],inactive
same,outcome,[10],inactive
same,outcome,[11],inactive
same,Potency,[12],inactive
same,outcome,[14],inactive
